# In all, about 25,000 sequences were measured (“ln(normalized median fluorescence intensity)”: median about 9.7, highest 2% from about 11 on). The sample holds the highest values, similar sequences and a random draw of the others, so the mix is not that of the screen.
# System: PfAP2-HC AP2 domain (GST-tagged)
# Assay: gcPBM binding intensity (ln(normalized median fluorescence intensity)); higher = stronger DNA binding
# Summary of the method: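 GST-fused DNA-binding domains of P. falciparum, expressed in E. coli, were applied at about 25 μg on average for 1 h to an Agilent 4 × 180k array of primer-extended double-stranded 36-bp intergenic genomic probes and negative controls. Binding intensity is the highest Masliner-normalised natural-log median intensity across replicate spots of either probe orientation, measured with Alexa488 anti-GST antibody and a 488 nm scan.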
row,Sequence,gcPBM binding intensity (ln)
1,ACATACGAAAATTGGAAGGATAGATAAAAAGAAAAT [CACACA_negctrl_site51],9.66
2,TTTTGAATATGGATCTTATATATATTAAATAAATAA [CACACA_negctrl_site344],9.09
3,AATAAGCAGAAACACACACACAAAAAAAAAAAAAAA [CACACA_site719],10.1
4,AAAAAAAAAAAAAACACACACACACGCATACAAAAT [CACACA_site6794],10.6
5,TATACAGACAGACACACACACATATATATATATATA [CACACA_site1734],10.2
6,ATTAGTATTAGATGATGTACATTTATATTGAAATAT [XGTACX_site8537],9.63
7,ACATCAAGCAGACACACACACACACCCACCCACCGA [CACACA_site371],10.7
8,AAAATAAAATAAAATACACACATACATACATACAAA [CACACA_site5366],10.2
9,GTATGAAATTATAATAGTACATATAAATAAAAAAAA [XGTACX_site8955],9.85
10,AAGTTAGTATTCTGCTGTACTTCTATATATAAGTGT [XGTACX_site7678],9.61
11,AAAAATTCCAGACACACACACACATATAAATAAATA [CACACA_site1232],11.1
12,ATGATATATAGACACACACACATATTTATATACATT [CACACA_site6404],10.9
13,CCCACAGACGGACACACACACACATATATATATATA [CACACA_site4352],11.1
14,CACACGCACGGACACACACACAAAAAAAAAAAGAAA [CACACA_site6378],10.3
15,TTTATTTATATAATTACACACATATATACACAAATG [CACACA_site8903],9.79
16,TATGGTAAATACAACACACACACATATGTATTTATA [CACACA_site4666],10.3
17,ATATAAAGAAATTAATTTTTCAACAATAAAAATATA [CACACA_negctrl_site1262],9.35
18,TTTTGAAGTAATACATGTACTTAAATTACTAAAAAA [XGTACX_site1955],9.47
19,CCACACTTAAAATACACACACACCAAAAAAAAAAAA [CACACA_site2709],11.3
20,TATATATCAATATACACACACACATATTTATTTATA [CACACA_site6858],10.4
21,AATGTTTAATATAACGCATGCCTTAATATAGAATGC [TGCATGCA_site463],9.59
22,TTAATTACATGTAATTGTACTTAATTATAAGACATT [XGTACX_site464],9.52
23,AATTAACAAAAACACACACACACACCGACAAAAAAA [CACACA_site4444],10.9
24,AAAAAAAAAAAACACACACACACACCGACAAAATAT [CACACA_site8411],10.8
25,AATGGAAAAATAGGCACACACACATAAATACAGATA [CACACA_site4844],11.2

row,Sequence,gcPBM binding intensity (ln)
1,AAAAAAAACAGACACACACACAAATATATAAAAATA [CACACA_site1172],10.6
2,TGTATGATAACTATAGTGCATTTGGTAATTTTTCCA,9.51
3,TACCCACGTATATATATACACACTAATATACACCCA [CACACA_site9381],9.88
4,TTACGAATAAAACAGTGTACATTGAATTTCTATGAG [XGTACX_site4771],9.51
5,TACTAAGAATTAATATAACAAAATAAAAAAAAAAAA [XGTACX_negctrl_site346],9.44
6,ACGATGAATATGTAAAGTACGCAAATGTAACAATAT [XGTACX_site728],9.91
7,TACATACAGATATATACACACATATATAATATATAT [CACACA_site4376],10
8,TATAAAAAAATAATAAAATAATAAAATATATAAATA [TGCATGCA_negctrl_site394],9.6
9,AAAAAGAAAATATATACACACCAAAAAAAAAAAAAA [CACACA_site5698],9.75
10,TTTTTTTTGTTCTATACAATTATAAAAATAAAATAT [XGTACX_negctrl_site53],9.06
11,TATGTGCCAAGACACACACACATATTTATATTTATA [CACACA_site6360],10.2
12,TATTAATTAAACCATACACACATAATTTTTTTATAA [CACACA_site843],9.85
13,AAACTTGTAAGAAACACACACACACCCATATATATA [CACACA_site797],10.5
14,TATATACTCAAACACACACACACATACACAGACATA [CACACA_site5025],10.7
15,ATATATTTATATTGTACACACATTTATGCATATATA [CACACA_site7502],9.96
16,AATGGAAAATTATTAACACACACATATAAATATATA [CACACA_site7899],10.1
17,TATATATATAAATACACACACACACCCCAAAGCGTA [CACACA_site4211],10.6
18,AGAGCATAATAAAACACACACATACATACATATATA [CACACA_site935],10.3
19,ATACAACAGATATATACACACATATAACAATAATAA [CACACA_site7560],10
20,TGATAAATATGGAGCACACACACATAAACATACATA [CACACA_site420],10.4
21,AAAATGAACTCACGAGCACACACACCCATATATATA [CACACA_site8247],10.3
22,AAAAAAATGAAACACACACACACATATATATATATA [CACACA_site1043],10.4
23,AAGAAAAGCATAGATGCACACATATATATATATATA [CACACA_site8675],10.5
24,TTAATGTACAGACACCCACACACAAACAAATATATA [CACACA_site8888],10.2
25,AGGATATGCGGACACACACACATATATATATATATA [CACACA_site5247],11

row,Sequence,gcPBM binding intensity (ln)
1,GAGATAAAATAAAACACACACATATATTTATATAAC [CACACA_site7098],10.9
2,ACAAGAGAAAAAAATACACACAAGATAAAAATGTAT [CACACA_site607],9.95
3,ATATAAATATGTTCTGCACACAAATAAGTGTTTGAA [CACACA_site9291],9.79
4,AATAAAAAAAAACGCACACACAAATATATTCCATTC [CACACA_site1224],10.4
5,ATTCATTCATATGTTACACACACACCCACCCATAAA [CACACA_site9066],10.1
6,GGAAAAACCATTCGCACACACACATAATATATAATA [CACACA_site1424],10.2
7,ATAAAACAAAGACACACACACATACACAAAAAAAAA [CACACA_site7752],10.5
8,AAAATACACCAACACACACACATATATATATATATT [CACACA_site4149],10.3
9,AATAAAAAAGAATATACACACATAAATATAAAATAT [CACACA_site683],10
10,TTCCACATTTTACAGACACACACAATTTATATTACG [CACACA_site8572],10.1
11,AATAAATATAAAAATGCACACACACTAATAAAAAAA [CACACA_site8201],11.4
12,AACATATAAAAATATGCACACACAGGAATACAAACA [CACACA_site8127],11.2
13,TATAGAAGCGTTCACACACACACATACATACCCATA [CACACA_site4915],11.1
14,TCATTTCACAAACACACACACACAATATATTTCCTT [CACACA_site3905],10.3
15,GAATATTAAACAAACACACACACATATATATATATA [CACACA_site3382],10.7
16,TTTTTTTTTCTCCATACACACTTGATAAAACTTTTT [CACACA_site4512],9.64
17,AAGAAATATTTATACACACACACAAACATATAAATA [CACACA_site6981],11.1
18,GATGAATAAATCAAAGCACACATACACCCACATATA [CACACA_site7986],11.2
19,TAAAAAAAAAAAAATACACACACACCGATATATATA [CACACA_site8498],10.7
20,TTGTGTACATATTAAGTGCATATATATATATATATA,10.4
21,AAAAAAAAAAAAAACACACACACATAGACCTCCAAT [CACACA_site3563],11.3
22,ATTTTATTTTTTAAAGGTACAGTTACAGCTTATATA [XGTACX_site7513],9.51
23,AATATATAGCTAAAAACACACAAATATATACACATA [CACACA_site9203],9.97
24,TCATTCATATGTTACACACACACACCCACATAAAAA [CACACA_site3245],11.2
25,AGCACACCCACAAAAACACACACAAAGGTGTTCTTA [CACACA_site8355],10.5

row,Sequence,gcPBM binding intensity (ln)
1,TATTAAACGAAACACACACACACACCCATATATAAA [CACACA_site759],11.5
2,CGCGCACACGGACACACACACACACGGATATAAATA [CACACA_site7102],11.3
3,AATATGTGAATATAATCACACACAATACGGAAACAC [CACACA_site8875],10.7
4,AAAAAGGATAAACACACACACACACCGATATATATA [CACACA_site8206],11
5,TAATAAATAGGACACACACACATATTTATATATCAT [CACACA_site6771],11
6,TTGTGGATTTTGTGCGCACACACATGCAAAAAGAAA [CACACA_site1147],10
7,AAAAAAAAAAAACACACACACACATACAAAATATAT [CACACA_site1448],11.3
8,AAAAACCATGGGCACACACACATAATATATAATATA [CACACA_site1425],10.4
9,AATTAAATTACTTATACACACATAAAATGCCTGTAT [CACACA_site6597],9.84
10,ATAATAAGCAGACACACACACACAAAAAAAAAAAAA [CACACA_site6477],11
11,ACTTGTAAGAAACACACACACACACCCATATATATA [CACACA_site796],11.5
12,AATGATCAGATATACACACACACAAAAAAAAAAAAA [CACACA_site7806],10.4
13,TATAAATATAAATACACACACACATCAATACAGATA [CACACA_site5850],11
14,ACATATATATTTATATGTACATATATTTATATATAT [XGTACX_site7469],9.64
15,CCAACATGCCCACGCACACACAAAAAAAGCATGCAT [CACACA_site4217],10
16,ACCATCCTTAATACTTATTTTTTCACAATTAAGTAA [GTGCAC_negctrl_site269],9.59
17,AAGCATTTTTTTTAAAGCCTGTTCATCATCCTTACC [CACACA_negctrl_site129],9.44
18,AATATATGGTTTCATGATATAAAATTCAATTTAATG [GTGCAC_negctrl_site610],9.51
19,ATAATTCATGTTTAGTGTACAAAAAATTAAAGCAAC [XGTACX_site8891],9.87
20,AAAAAACAGACATACACACACACACGGATATTTATA [CACACA_site7570],11.4
21,TACAAACAAACACATAGCAATATATGTTATCAAAAA [XGTACX_negctrl_site1],9.81
22,AACATTATAAGACACACACACACATATATAAATATA [CACACA_site6622],11.2
23,ATATATATTATCATTGTGCACTTATTTATATACCTT,10
24,AAAATTAAAACCTACACACACATTTAAAAAAAAAAA [CACACA_site3068],10.1
25,AAATGTTCTTAAAAATGAATAATATATATATATATA [CACACA_negctrl_site796],9.41

# Source: the supplement of paper PMC11417369
